Test results published in PubChem BioAssay (NCI).
The panel holds about 83,000 compounds, 20% with a hit somewhere; the sample as a whole holds those more often.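 Results are percent growth after 48 hours of single-concentration exposure. 100 means growth as in untreated cells, lower positive values show inhibition; negative values down to -100 show cell death.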 Calls of active or inactive are those of the source. How the source made its calls: active means growth percent below 10; inactive means the rest.

Assays:
Assay in all cases: NCI-60 one-dose screen, 48 h (100 = growth as untreated, 0 = no growth, -100 = all killed)
Details in all cases: 10 µM unless noted
RPMI-8226 leukemia = tested on: RPMI-8226 leukemia
OVCAR-8 ovarian = tested on: OVCAR-8 ovarian
OVCAR-5 ovarian = tested on: OVCAR-5 ovarian
OVCAR-4 ovarian = tested on: OVCAR-4 ovarian
SK-OV-3 ovarian = tested on: SK-OV-3 ovarian
IGROV1 ovarian = tested on: IGROV1 ovarian
OVCAR-3 ovarian = tested on: OVCAR-3 ovarian
HS 578T breast = tested on: HS 578T breast
NCI/ADR-RES ovarian = tested on: NCI/ADR-RES ovarian
T-47D breast = tested on: T-47D breast

Measured: growth

Clc1cc(Cl)c(OCC#CI)cc1Cl
inactive: RPMI-8226 leukemia 15.2% | OVCAR-8 ovarian 72.1% | OVCAR-5 ovarian 101% | OVCAR-4 ovarian 80% | SK-OV-3 ovarian 102% | IGROV1 ovarian 45.3% | HS 578T breast 103% | NCI/ADR-RES ovarian 83.6%
active: OVCAR-3 ovarian -61.5% | T-47D breast 1.86%

O=NC1CC=CCC1c1ccccc1 (centres undefined)
inactive: RPMI-8226 leukemia 114% | OVCAR-8 ovarian 108% | OVCAR-5 ovarian 94.5% | OVCAR-4 ovarian 106% | SK-OV-3 ovarian 111% | IGROV1 ovarian 111% | OVCAR-3 ovarian 118% | HS 578T breast 125% | NCI/ADR-RES ovarian 104% | T-47D breast 111%

COc1ccc2c(c1)nc(N)c1c3cc(C)c(C)cc3cn21
inactive: RPMI-8226 leukemia 81.1% | OVCAR-8 ovarian 82.3% | OVCAR-5 ovarian 111% | OVCAR-4 ovarian 78.5% | SK-OV-3 ovarian 86.8% | IGROV1 ovarian 77.2% | OVCAR-3 ovarian 70.6% | NCI/ADR-RES ovarian 37.3% | T-47D breast 63.8%

CCCCCCOc1ccc(/C=N/NC(N)=S)cc1
active: RPMI-8226 leukemia 7.2%
inactive: OVCAR-8 ovarian 70.6% | OVCAR-5 ovarian 84.5% | OVCAR-4 ovarian 26.5% | SK-OV-3 ovarian 90.6% | IGROV1 ovarian 13.9% | OVCAR-3 ovarian 28.5% | HS 578T breast 61.8% | NCI/ADR-RES ovarian 58.5% | T-47D breast 24%

O=C(COC(=O)[C@H](C[Se][Se]C[C@H](NC(=O)c1ccc(Br)cc1F)C(=O)OCC(=O)c1ccc(F)cc1)NC(=O)c1ccc(Br)cc1F)c1ccc(F)cc1
active: RPMI-8226 leukemia -44.3% | OVCAR-8 ovarian -100% | OVCAR-5 ovarian -68.7% | OVCAR-4 ovarian -95.7% | SK-OV-3 ovarian -81% | IGROV1 ovarian -100% | OVCAR-3 ovarian -100% | HS 578T breast -16% | NCI/ADR-RES ovarian -82.8% | T-47D breast -67%

Cn1cc(-c2nc(-c3c[nH]c4ncccc34)cs2)c2cccnc21
inactive: RPMI-8226 leukemia 67.1% | OVCAR-8 ovarian 82.9% | OVCAR-5 ovarian 83.6% | OVCAR-4 ovarian 70.4% | SK-OV-3 ovarian 62% | IGROV1 ovarian 61.5% | OVCAR-3 ovarian 82.6% | NCI/ADR-RES ovarian 44.7% | T-47D breast 51.4%

Cc1cc(Cl)ccc1Nc1nc(C(F)(F)F)ccc1C(=O)NCC(=O)N/N=C/c1c(Cl)cccc1Cl
inactive: OVCAR-8 ovarian 73.4% | OVCAR-5 ovarian 87.8% | OVCAR-4 ovarian 86.4% | SK-OV-3 ovarian 88.5% | IGROV1 ovarian 35.4% | NCI/ADR-RES ovarian 77% | T-47D breast 51.9%
active: RPMI-8226 leukemia -20.6%

Cn1cc(-c2csc(-c3cn(C)c4ncccc34)n2)c2cccnc21
inactive: RPMI-8226 leukemia 87.5% | OVCAR-8 ovarian 93.7% | OVCAR-5 ovarian 90.2% | OVCAR-4 ovarian 100% | SK-OV-3 ovarian 123% | IGROV1 ovarian 111% | OVCAR-3 ovarian 112% | NCI/ADR-RES ovarian 91.1% | T-47D breast 101%

Cc1nnc(Nc2ccc(NC(=O)Nc3ccc(Cl)cc3)cc2)c2ccccc12
inactive: OVCAR-8 ovarian 31.4% | OVCAR-5 ovarian 72.8% | OVCAR-4 ovarian 42.6% | SK-OV-3 ovarian 66.4% | IGROV1 ovarian 62% | NCI/ADR-RES ovarian 45.1%
active: RPMI-8226 leukemia -11.9% | HS 578T breast 3.43% | T-47D breast 8.43%

O=C(CCc1nnc2sc(Cc3ccccc3Cl)nn12)c1nc2ccccc2[nH]1
inactive: RPMI-8226 leukemia 94.7% | OVCAR-8 ovarian 93.7% | OVCAR-5 ovarian 105% | OVCAR-4 ovarian 94% | SK-OV-3 ovarian 99.7% | IGROV1 ovarian 90.9% | OVCAR-3 ovarian 82.5% | NCI/ADR-RES ovarian 95.9% | T-47D breast 78.5%

NC(N)=NC(N)=NCCCc1ccccc1
inactive: RPMI-8226 leukemia 62.6% [100 µM] | OVCAR-8 ovarian 71.1% [100 µM] | OVCAR-5 ovarian 76.3% [100 µM] | OVCAR-4 ovarian 70% [100 µM] | SK-OV-3 ovarian 67.7% [100 µM] | IGROV1 ovarian 53.1% [100 µM] | OVCAR-3 ovarian 56.9% [100 µM] | NCI/ADR-RES ovarian 81.2% [100 µM] | T-47D breast 53.7% [100 µM]

O=C(/C(=C/c1cccc([N+](=O)[O-])c1)c1ccccc1)c1ccccc1
active: RPMI-8226 leukemia -7.27%
inactive: OVCAR-8 ovarian 13% | OVCAR-5 ovarian 74.5% | OVCAR-4 ovarian 42.9% | SK-OV-3 ovarian 105% | IGROV1 ovarian 60.4% | HS 578T breast 44.9% | NCI/ADR-RES ovarian 35.8% | T-47D breast 69.8%

O=C1c2nsnc2C(=O)c2c(F)c(F)c(F)c(F)c21
active: RPMI-8226 leukemia -1.71% | OVCAR-8 ovarian -38.6% | OVCAR-5 ovarian -73.8% | OVCAR-4 ovarian -99.5% | IGROV1 ovarian -22.9% | OVCAR-3 ovarian -90.1% | NCI/ADR-RES ovarian -17.1% | T-47D breast -38.9%
inactive: SK-OV-3 ovarian 32.4%

COc1ccc(/C(=C2\O[C@@H]([C@H](O)CO)[C@H]3OC(C)(C)O[C@@H]23)c2cc(OC)c(OC)c(OC)c2)cc1O
inactive: RPMI-8226 leukemia 73.3% | OVCAR-8 ovarian 107% | OVCAR-5 ovarian 90% | OVCAR-4 ovarian 104% | SK-OV-3 ovarian 106% | IGROV1 ovarian 100% | NCI/ADR-RES ovarian 24.5% | T-47D breast 102%

NC(=O)c1ncn([C@@H]2O[C@H](CO)[C@@H](O)[C@H]2O)n1
inactive: RPMI-8226 leukemia 87.2% | OVCAR-8 ovarian 72.7% | OVCAR-5 ovarian 102% | OVCAR-4 ovarian 92.2% | SK-OV-3 ovarian 96.8% | IGROV1 ovarian 98.9% | HS 578T breast 113% | NCI/ADR-RES ovarian 88% | T-47D breast 89%

c1ccc2c(c1)[nH]c1c2cc[n+]2cc3c(cc12)CCCC3
active: T-47D breast -13.8%
inactive: RPMI-8226 leukemia 32.6% | OVCAR-8 ovarian 10.7% | OVCAR-5 ovarian 48.1% | OVCAR-4 ovarian 38.9% | SK-OV-3 ovarian 23.4% | IGROV1 ovarian 66.4% | OVCAR-3 ovarian 20.9%

COc1ccc2c(c1)nc(N)c1c3ccccc3cn21
inactive: RPMI-8226 leukemia 80.3% | OVCAR-8 ovarian 87.8% | OVCAR-5 ovarian 113% | OVCAR-4 ovarian 95.6% | SK-OV-3 ovarian 85.6% | IGROV1 ovarian 73.1% | OVCAR-3 ovarian 79.3% | NCI/ADR-RES ovarian 69.1% | T-47D breast 70.7%

S=C(c1ccccc1)N1CCN(c2cccc(Cl)c2)CC1
inactive: RPMI-8226 leukemia 86.9% | OVCAR-8 ovarian 102% | OVCAR-5 ovarian 97.2% | OVCAR-4 ovarian 120% | SK-OV-3 ovarian 103% | IGROV1 ovarian 107% | NCI/ADR-RES ovarian 103% | T-47D breast 96.9%

Cn1cc(-c2csc(-c3cn(C)c4ncccc34)n2)c2cc(F)cnc21
inactive: RPMI-8226 leukemia 70.1% | OVCAR-8 ovarian 80.8% | OVCAR-5 ovarian 91.3% | OVCAR-4 ovarian 93.5% | SK-OV-3 ovarian 107% | IGROV1 ovarian 84% | OVCAR-3 ovarian 108% | NCI/ADR-RES ovarian 46.9% | T-47D breast 52.2%

Clc1cccc(Cc2cn3cc(-c4ccccc4)nc3s2)c1
inactive: RPMI-8226 leukemia 41.3% | OVCAR-8 ovarian 53.4% | OVCAR-5 ovarian 34.1% | OVCAR-4 ovarian 46.8% | SK-OV-3 ovarian 93.8% | IGROV1 ovarian 64.8% | HS 578T breast 76.8% | NCI/ADR-RES ovarian 60.2% | T-47D breast 11.5%

Cc1ccsc1/C=C/C1=NCCCN1C
inactive: RPMI-8226 leukemia 100% | OVCAR-8 ovarian 108% | OVCAR-5 ovarian 111% | OVCAR-4 ovarian 102% | SK-OV-3 ovarian 103% | IGROV1 ovarian 101% | HS 578T breast 115% | NCI/ADR-RES ovarian 107% | T-47D breast 93.9%
